In PubChem BioAssay (NCI):
About 83,000 compounds went through this panel and 20% of them were active in at least one assay; those are over-represented in the sample as a whole.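 The test compound was applied at a single concentration to cells in 96-well plates for 48 hours, and percent growth was recorded.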 The source made the active and inactive calls. How the source made its calls: active means growth percent below 10; inactive means the rest.

tested on: MDA-MB-468 breast; assay: NCI-60 one-dose screen, 48 h (100 = growth as untreated, 0 = no growth, -100 = all killed); conditions: 10 µM unless noted

| SMILES | growth |
| --- | --- |
| O=C1NC(=O)C2(CCc3ccccc32)N1 (centres undefined) | 106% (inactive) |
| CN1c2ccccc2C(C)(C)C12C=Cc1cc(O)ccc1O2 (centres undefined) | 4.08% (active) |
| COc1cc(OC)c(/C=C/c2cc[n+](C)c3ccccc23)c(OC)c1 | -20.6% (active) |
| COc1ccc(C2C=C(c3ccc(Cl)c(Cl)c3)N=C3SC(C)=CN32)cc1 (centres undefined) | 88.6% (inactive) |
